The nature of experiment [1]: Nuclear factor erythroid 2-related factor 2/antioxidant responsive element (Nrf2/ARE) small molecule agonists: luciferase reporter gene qHTS assay in human keratinocytes (AID 1919969; note: nearly all actives have a fitted effect of over 35% in size; note: potency is the fitted concentration of half-maximal effect). (In general: In a reporter assay the amount or activity of a reporter protein is the signal.)
The target in experiment [2] is Gonadotropin-releasing hormone receptor (Homo sapiens) (UniProt P30968). Nature of the experiment: Human gonadotropin-releasing hormone receptor (GnRHR) small molecule agonists, calcium flux assay in GnRHR-HEK293 cells (AID 1920063). Note: nearly all actives have a fitted effect of over 35% in size. A digest of the protocol: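 We seeded human GnRHR-expressing HEK293 cells for 18 hours, loaded them with calcium dye for an hour at 37 C, added test compounds, and recorded fluorescence intensity kinetically for three minutes.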
Sequence of Gonadotropin-releasing hormone receptor (Homo sapiens) (P30968 whole entry, looked up): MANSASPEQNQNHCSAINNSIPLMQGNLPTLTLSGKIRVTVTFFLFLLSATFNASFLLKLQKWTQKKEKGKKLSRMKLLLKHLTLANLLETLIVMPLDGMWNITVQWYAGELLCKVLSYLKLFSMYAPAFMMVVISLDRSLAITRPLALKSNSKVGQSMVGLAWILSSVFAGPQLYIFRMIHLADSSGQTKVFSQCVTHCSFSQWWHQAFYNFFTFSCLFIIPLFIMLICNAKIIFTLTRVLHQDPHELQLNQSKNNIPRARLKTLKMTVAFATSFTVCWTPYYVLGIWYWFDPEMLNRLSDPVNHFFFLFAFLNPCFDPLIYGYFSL
On the technique in general: A change in cytosolic calcium serves as a functional read-out for many receptors and channels.

Experiment [3] deals with KiSS-1 receptor (Homo sapiens) (UniProt Q969F8). Nature of the experiment: Human kisspeptin (KISS1R) small molecule agonists, calcium flux assay in KISS1R-HEK293 cells (AID 1920064; active = well fitted activation curve with a large enough effect in the repeat runs). A digest of the protocol: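 Kinetic calcium assay, 1 s sampling over 3 min at Ex/Em 480/540, in HEK293 cells engineered with human KISS1R; compounds delivered in DMSO after 1 h dye loading.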
Sequence of KiSS-1 receptor (Homo sapiens) (Q969F8 whole entry, looked up): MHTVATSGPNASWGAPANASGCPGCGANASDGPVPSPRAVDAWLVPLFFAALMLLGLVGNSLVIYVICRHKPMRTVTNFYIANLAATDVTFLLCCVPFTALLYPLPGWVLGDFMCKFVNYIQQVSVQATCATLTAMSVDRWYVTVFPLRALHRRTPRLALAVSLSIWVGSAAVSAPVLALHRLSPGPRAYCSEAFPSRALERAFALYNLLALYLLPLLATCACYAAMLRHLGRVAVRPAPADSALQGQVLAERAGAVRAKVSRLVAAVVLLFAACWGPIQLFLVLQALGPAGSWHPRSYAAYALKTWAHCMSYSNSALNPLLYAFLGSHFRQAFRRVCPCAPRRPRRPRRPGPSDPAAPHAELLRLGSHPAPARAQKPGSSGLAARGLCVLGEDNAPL

Experiment [4] is described as follows: G protein-coupled receptor (GPCR) small molecule agonists, calcium flux assay: HEK293 wild type cell line counter screen (AID 1920065). Put shortly: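 Calcium-sensitive dye, loaded 1 h at 37 C into cells cultured 18 h, reports compound-evoked calcium release as fluorescence (Ex/Em 480/540), measured over 3 min. Agonist mode; 15-point titrations, triplicate.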

Experiment [5] in a line: p53 small molecule agonists, cell-based qHTS assay with human liver microsomes (AID 1963577). Put shortly: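 Compounds act here after metabolic activation: human liver microsomes and NADPH, both at 0.5 mg/mL final, were co-added to p53RE-bla cells. Incubation ran 16 h at 37 C, followed by LiveBLAzer detection.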
On the technique in general: Quantitative high-throughput screening tests each substance at several concentrations.

Experiment [6] in a line: p53 small molecule agonists, cell-based qHTS assay with rat liver microsomes (AID 1963578). Put shortly: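 Read-out is beta-lactamase reporter fluorescence (LiveBLAzer, 2 h, room temperature, dark) in p53RE-bla cells treated 16 h at 37 C with compound, rat liver microsomes and NADPH, both 0.5 mg/mL final.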
The nature of experiment [7]: p53 small molecule agonists, cell-based qHTS assay with human liver microsomes: qHTS cell viability counter screen (AID 1963579). Note: nearly all actives have a fitted effect of over 45% in size. Note: potency is the fitted concentration of half-maximal effect. Put shortly:
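Cells carrying the p53 response-element beta-lactamase reporter are treated for 16 h at 37 C with test compounds in the presence of human liver microsomes and NADPH (both 0.5 mg/mL final); ATP-based CellTiter-Glo luminescence then reports viability.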

Experiment [8] is described as follows: p53 small molecule agonists, cell-based qHTS assay with rat liver microsomes: qHTS cell viability counter screen (AID 1963580). Note: nearly all actives have a fitted effect of over 45% in size. A digest of the protocol: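 p53RE-bla HCT-116 cells (4,000/well) rested 5 h at 37 C, then given Tox21 compounds in DMSO with rat liver microsomes (0.5 mg/mL final) plus NADPH (0.5 mg/mL final) for 16 h at 37 C. Viability read by CellTiter-Glo luminescence after 30 min at room temperature.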

Experiment [9] is described as follows: p53 small molecule agonists, cell-based qHTS assay: qHTS cell viability counter screen (AID 1963581). Note: nearly all actives have a fitted effect of over 45% in size. A digest of the protocol:
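Following 5 h attachment, HCT-116 p53RE-bla cells took up compound for 16 h at 37 C; the reporter was read with B/G FRET substrate (2 h RT), and viability then via CellTiter-Glo ATP luminescence.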

The nature of experiment [10]: p53 small molecule agonists, cell-based qHTS assay (AID 1963582; active = well fitted activation curve with a large enough effect in the signal ratio in the repeat runs, not every such curve was filed as active; the % refers to the signal ratio; note: potency is the fitted concentration of half-maximal effect). A digest of the protocol:
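In this cell-based concentration-response screen, a p53 response element drives beta-lactamase; cells received DMSO-borne compounds after 5 h culture and were incubated a further 16 h before FRET substrate development.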

Experiment [11] deals with 5-hydroxytryptamine receptor 2A (Homo sapiens) (UniProt P28223). Nature of the experiment: 5-hydroxytryptamine receptor 2A (HTR2A) small molecule agonists, cell-based qHTS assay (AID 1963587). Note: nearly all actives have a fitted effect of over 30% in size. A digest of the protocol:
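HTR2A-CHO cells, plated 18 h at 37 C/5% CO2, dye-loaded 1 h at 37 C; compounds in DMSO added by pin tool (agonist mode). Intracellular calcium flux read as kinetic fluorescence on FDSS over 2 min at 1 s intervals.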

Experiment [12] deals with Muscarinic acetylcholine receptor M1 (Homo sapiens) (UniProt P11229). Kind of experiment: Cholinergic receptor muscarinic 1 (CHRM1) small molecule antagonists, cell-based qHTS assay (AID 1963588). Note: nearly all actives have a fitted effect of over 40% in size. A digest of the protocol:
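CHRM1-CHO calcium-flux assay, antagonist mode. Cells were seeded 18 h, dye-loaded 1 h at 37 C and given compound for 5 min at RT, then acetylcholine was added at 50nM. FDSS fluorescence was read 3 min; 15 concentrations, three runs.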

For experiment [13] the target is unchanged. Kind of experiment: Cholinergic receptor muscarinic 1 (CHRM1) small molecule agonists, cell-based qHTS assay (AID 1963589). Note: nearly all actives have a fitted effect of over 35% in size. Put shortly:
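Measures agonist-induced intracellular calcium rise. Stable human CHRM1 CHO line, 1 h dye load at 37 C, compounds from DMSO, kinetic fluorescence read.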

A short description of experiment [14]: cAMP Responsive Elements (CRE) small molecule agonists, cell-based qHTS assay (AID 1963590). Put shortly:
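A CRE-responsive beta-lactamase reporter in HEK 293T cells was used. Treatment ran 3 h at 37 C; detection used LiveBLAzer B/G FRET substrate for 2 h at room temperature.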

A short description of experiment [15]: cAMP Responsive Elements (CRE) small molecule antagonists, cell-based qHTS assay (AID 1963591; active = well fitted inhibition curve with a large enough effect in the signal ratio in the repeat runs, not every such curve was filed as active; the % refers to the signal ratio). A digest of the protocol:
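HEK293T cells carrying a CRE-driven beta-lactamase reporter receive compound and NKH477 (0.25 uM final) for 3 h. Fluorescence from LiveBLAzer B/G FRET substrate is read after 2 h at room temperature.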

The target of experiment [16] is Beta-2 adrenergic receptor (Homo sapiens) (UniProt P07550). Nature of the experiment: Adrenergic beta2 receptor (ADRB2) small molecule antagonists, cell-based qHTS assay (AID 1963592). Note: series mostly up to about 92 µM; nearly all actives have a fitted effect of over 50% in size. Put shortly: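 Cells (CHO, stable ADRB2 overexpression) incubated 18-20hr at 37C; compounds added from DMSO; agonist mix (1nM isoproterenol, 100uM IBMX, 25uM Ro-20-1724) added; 0.5hr RT; d2-cAMP and anti-cAMP-cryptate added; 1hr RT; 665/615 nm read.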
Sequence of Beta-2 adrenergic receptor (Homo sapiens) (P07550 whole entry, looked up): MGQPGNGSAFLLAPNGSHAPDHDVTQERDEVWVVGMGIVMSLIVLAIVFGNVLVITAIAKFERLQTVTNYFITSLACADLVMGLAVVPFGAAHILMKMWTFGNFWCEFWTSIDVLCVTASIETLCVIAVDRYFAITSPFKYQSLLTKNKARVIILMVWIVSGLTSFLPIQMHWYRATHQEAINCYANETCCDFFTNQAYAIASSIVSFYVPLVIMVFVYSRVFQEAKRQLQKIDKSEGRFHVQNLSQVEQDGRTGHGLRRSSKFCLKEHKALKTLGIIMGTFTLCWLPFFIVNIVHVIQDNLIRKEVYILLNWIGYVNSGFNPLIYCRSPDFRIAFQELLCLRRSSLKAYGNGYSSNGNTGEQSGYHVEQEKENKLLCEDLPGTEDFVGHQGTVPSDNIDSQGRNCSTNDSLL

Experiment [17] has as its target D(2) dopamine receptor (Homo sapiens) (UniProt P14416). Nature of the experiment: Dopamine D2 receptor (DRD2) small molecule agonists, cell-based qHTS assay (AID 1963594). Note: nearly all actives have a fitted effect of over 35% in size. Put shortly: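 HEK293 cells stably expressing DRD2 were cultured 24 h at 37 C, then given Ro20-1724 (0.1 mM final) and compounds for 10 min at room temperature. NKH477 (200nM) was then added for 30 min. cAMP was read by HTRF.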

For experiment [18] the target is unchanged. Nature of the experiment: Dopamine D2 receptor (DRD2) small molecule antagonists, cell-based qHTS assay (AID 1963595; active = well fitted inhibition curve with a large enough effect in the signal ratio in the repeat runs, with a control signal flat; the % refers to the signal ratio). A digest of the protocol: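 In this cell-based antagonist screen, compounds act for 10 min at room temperature before a 30 min challenge with 12 nM quinpirole and 200 nM NKH477. cAMP is quantified by HTRF competition in DRD2-HEK293 cells containing 0.1 mM Ro20-1724.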

Experiment [19] has as its target Beta-2 adrenergic receptor (Homo sapiens) (UniProt P07550). Kind of experiment: Adrenergic beta2 receptor (ADRB2) small molecule agonists, cell-based qHTS assay (AID 1963593).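 Note: CHO cells stably overexpressing human ADRB2.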 A digest of the protocol: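 CHO cells stably over-expressing ADRB2 were plated overnight at 37C, then dosed with compounds plus a stimulation mix containing 100uM IBMX and 25uM Ro-20-1724 for 0.5hr at room temperature. cAMP was measured by HTRF competition, 1hr.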

Experiment [20] deals with 5-hydroxytryptamine receptor 2A (Homo sapiens) (UniProt P28223). Nature of the experiment: 5-hydroxytryptamine receptor 2A (HTR2A) small molecule antagonists, cell-based qHTS assay (AID 1963586). Note: nearly all actives have a fitted effect of over 45% in size. Put shortly:
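Antagonist-mode intracellular calcium assay: DOI (4 nM) added after 5 min compound pre-incubation at room temperature to dye-loaded HTR2A-CHO cells. Fluorescence followed for 3 min, sampled every second.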

A number with no mark means an inactive call. Results filed as inconclusive are left out. Active and inactive are the calls of the source. Unless noted, calls come from the whole dose curve.

Sequence of D(2) dopamine receptor (Homo sapiens) (P14416 whole entry, looked up): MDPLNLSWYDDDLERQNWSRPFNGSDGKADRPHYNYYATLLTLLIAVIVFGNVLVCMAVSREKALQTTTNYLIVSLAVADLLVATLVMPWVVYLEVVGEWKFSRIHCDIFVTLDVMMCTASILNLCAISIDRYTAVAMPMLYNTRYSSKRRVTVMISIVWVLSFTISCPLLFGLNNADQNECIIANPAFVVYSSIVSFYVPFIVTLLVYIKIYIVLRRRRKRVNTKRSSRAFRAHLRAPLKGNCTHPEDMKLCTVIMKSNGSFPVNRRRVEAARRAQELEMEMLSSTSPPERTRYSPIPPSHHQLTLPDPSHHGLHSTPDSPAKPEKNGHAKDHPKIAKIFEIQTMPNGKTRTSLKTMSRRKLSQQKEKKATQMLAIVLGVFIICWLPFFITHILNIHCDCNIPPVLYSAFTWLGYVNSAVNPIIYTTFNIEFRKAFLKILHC
Sequence of 5-hydroxytryptamine receptor 2A (Homo sapiens) (P28223 whole entry, looked up): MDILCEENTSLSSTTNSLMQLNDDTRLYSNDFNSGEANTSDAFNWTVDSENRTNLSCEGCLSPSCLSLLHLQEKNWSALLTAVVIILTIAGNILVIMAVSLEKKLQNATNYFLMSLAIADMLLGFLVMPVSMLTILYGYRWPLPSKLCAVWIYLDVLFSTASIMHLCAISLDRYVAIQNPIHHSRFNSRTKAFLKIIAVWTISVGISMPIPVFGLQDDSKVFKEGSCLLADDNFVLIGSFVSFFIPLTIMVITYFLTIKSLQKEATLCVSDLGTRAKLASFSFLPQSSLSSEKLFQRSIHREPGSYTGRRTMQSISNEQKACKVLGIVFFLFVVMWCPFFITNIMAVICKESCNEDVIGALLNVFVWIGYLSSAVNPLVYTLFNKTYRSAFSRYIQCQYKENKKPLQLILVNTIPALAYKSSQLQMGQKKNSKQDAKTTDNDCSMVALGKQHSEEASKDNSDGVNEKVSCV
Sequence of Muscarinic acetylcholine receptor M1 (Homo sapiens) (P11229 whole entry, looked up): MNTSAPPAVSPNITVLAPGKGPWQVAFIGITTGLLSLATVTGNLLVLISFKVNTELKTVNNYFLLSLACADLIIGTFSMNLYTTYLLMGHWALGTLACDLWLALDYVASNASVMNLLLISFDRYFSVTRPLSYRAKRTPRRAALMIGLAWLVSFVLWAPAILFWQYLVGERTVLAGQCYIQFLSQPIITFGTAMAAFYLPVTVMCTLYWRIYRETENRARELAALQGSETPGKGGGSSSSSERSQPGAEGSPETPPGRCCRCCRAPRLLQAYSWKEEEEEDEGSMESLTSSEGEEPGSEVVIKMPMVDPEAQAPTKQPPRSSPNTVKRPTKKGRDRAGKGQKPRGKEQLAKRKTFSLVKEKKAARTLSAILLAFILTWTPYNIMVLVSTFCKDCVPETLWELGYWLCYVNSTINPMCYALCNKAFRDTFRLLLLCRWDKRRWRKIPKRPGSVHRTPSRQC

Regarding `O=C(CCCN1CCN(c2ccccn2)CC1)c1ccc(F)cc1`, the Potency entry in experiment [1], in [2], in experiment [5], in [6], in experiment [7] and in [8] was “inactive” each time. Besides, the Potency entry in experiment [9], in experiment [10], in experiment [11], in experiment [12], in experiment [13] and in experiment [14] was “inactive” each time. The Potency entry in experiment [15] and in experiment [16] was “inactive” throughout. Further, the outcome in [3] and in experiment [4] was inactive.

Regarding `O=P(O)(O)C(O)(Cc1cccnc1)P(=O)(O)O`, the Potency result in experiment [1], in experiment [2], in experiment [5], in [6], in experiment [7] and in experiment [8] was “inactive” each time. Also, the Potency result in experiment [9], in experiment [10], in [14], in experiment [15], in [17] and in [18] was “inactive” in each case. Further, the result in experiment [3] and in experiment [4] was inactive.

Turning to `Nc1nc2c(ncn2COCCO)c(=O)[nH]1`, the Potency entry in [1], in experiment [2], in [5], in experiment [6], in [7] and in experiment [8] was “inactive” in each case. Also, the Potency result in [9], in [10], in experiment [14], in experiment [15], in [16] and in [19] was “inactive” in each case. Further, in experiment [17], the Potency result is “inactive”. In addition, the result in [3] and in experiment [4] was inactive.

As to `CC(C)C(=O)OCc1ccccc1`, the Potency entry in [1], in [2], in [5], in experiment [6], in experiment [7] and in [8] was “inactive” throughout. Further, the Potency result in experiment [9], in experiment [10], in [20], in experiment [11], in [12] and in experiment [13] was “inactive” in each case. The Potency entry in [14], in [15], in experiment [16], in experiment [17] and in [18] was “inactive” each time. Further, the result in [3] and in [4] was inactive.

On to `CCOC(=O)[C@H](CCc1ccccc1)N[C@@H](C)C(=O)N1CCC[C@H]1C(=O)O`, for which the Potency result in experiment [1], in experiment [2], in [5], in experiment [6], in [7] and in [8] was “inactive” each time. Besides, the Potency result in experiment [9], in experiment [10], in [14], in experiment [15], in experiment [16] and in experiment [18] was “inactive” in each case. The result in experiment [3] and in experiment [4] was inactive.

Take `O=C1c2ccccc2C(=O)C1(O)O`: the Potency in [1] is 61.4 µM (active); in [7] it was 36.5 µM (active); in experiment [10], 36.5 µM (active). For the same compound, the Potency entry in [2], in experiment [5], in experiment [6], in experiment [8], in experiment [9] and in experiment [20] was “inactive” throughout. For the same compound, the Potency result in [12], in experiment [13], in [16], in experiment [19], in experiment [17] and in [18] was “inactive” each time. Also, the outcome in [3] and in experiment [4] was inactive.

Turning to `CC(NC(CCc1ccccc1)C(=O)O)C(=O)N1C(=O)N(C)CC1C(=O)O` (configuration not stated), the Potency entry in experiment [1], in [2], in [5], in experiment [6], in [7] and in experiment [8] was “inactive” in each case. Moreover, the Potency entry in experiment [9], in [10], in experiment [20], in [11], in experiment [12] and in [13] was “inactive” in each case. The Potency result in [14], in [16], in [17] and in experiment [18] was “inactive” in each case. The outcome in experiment [3] and in experiment [4] was inactive.

In the case of `Nc1ccc(F)c([N+](=O)[O-])c1`, the Potency entry in experiment [1], in [2], in experiment [5], in experiment [6], in experiment [7] and in experiment [8] was “inactive” in each case. Besides, the Potency entry in experiment [9], in experiment [10], in [20], in [11], in experiment [12] and in experiment [13] was “inactive” in each case. In addition, the Potency result in experiment [14], in [15], in experiment [16], in experiment [17] and in experiment [18] was “inactive” each time. The result in [3] and in experiment [4] was inactive.

The values are drawn from PubChem BioAssay (Tox21).
